Pf apPOL inh: Pf-apPOL inhibitors, biochemical, fluorescence; Recombinant Pf-apPOL, molecular beacon fluorescence, 1.5 h; AID 1794808, 2022; hit rate 0.25% among 210,000; inhibition, % at 10 µM; Plasmodium falciparum apicoplast DNA polymerase (apPOL)
mHTT-CaM PPI inh: mutant huntingtin-calmodulin interaction inhibitors – biochemical, AlphaScreen, primary screen. P42858. AlphaScreen His-mHTT/GST-CaM binding, luminescence. inhibition, % at 15 µM. hit rate 3.6% among 190,000. AID 1671202, 2021;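 also: 0% = both proteins with DMSO and 100% = one protein alone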
Target sequence (P42858 whole entry, looked up, stated change not applied): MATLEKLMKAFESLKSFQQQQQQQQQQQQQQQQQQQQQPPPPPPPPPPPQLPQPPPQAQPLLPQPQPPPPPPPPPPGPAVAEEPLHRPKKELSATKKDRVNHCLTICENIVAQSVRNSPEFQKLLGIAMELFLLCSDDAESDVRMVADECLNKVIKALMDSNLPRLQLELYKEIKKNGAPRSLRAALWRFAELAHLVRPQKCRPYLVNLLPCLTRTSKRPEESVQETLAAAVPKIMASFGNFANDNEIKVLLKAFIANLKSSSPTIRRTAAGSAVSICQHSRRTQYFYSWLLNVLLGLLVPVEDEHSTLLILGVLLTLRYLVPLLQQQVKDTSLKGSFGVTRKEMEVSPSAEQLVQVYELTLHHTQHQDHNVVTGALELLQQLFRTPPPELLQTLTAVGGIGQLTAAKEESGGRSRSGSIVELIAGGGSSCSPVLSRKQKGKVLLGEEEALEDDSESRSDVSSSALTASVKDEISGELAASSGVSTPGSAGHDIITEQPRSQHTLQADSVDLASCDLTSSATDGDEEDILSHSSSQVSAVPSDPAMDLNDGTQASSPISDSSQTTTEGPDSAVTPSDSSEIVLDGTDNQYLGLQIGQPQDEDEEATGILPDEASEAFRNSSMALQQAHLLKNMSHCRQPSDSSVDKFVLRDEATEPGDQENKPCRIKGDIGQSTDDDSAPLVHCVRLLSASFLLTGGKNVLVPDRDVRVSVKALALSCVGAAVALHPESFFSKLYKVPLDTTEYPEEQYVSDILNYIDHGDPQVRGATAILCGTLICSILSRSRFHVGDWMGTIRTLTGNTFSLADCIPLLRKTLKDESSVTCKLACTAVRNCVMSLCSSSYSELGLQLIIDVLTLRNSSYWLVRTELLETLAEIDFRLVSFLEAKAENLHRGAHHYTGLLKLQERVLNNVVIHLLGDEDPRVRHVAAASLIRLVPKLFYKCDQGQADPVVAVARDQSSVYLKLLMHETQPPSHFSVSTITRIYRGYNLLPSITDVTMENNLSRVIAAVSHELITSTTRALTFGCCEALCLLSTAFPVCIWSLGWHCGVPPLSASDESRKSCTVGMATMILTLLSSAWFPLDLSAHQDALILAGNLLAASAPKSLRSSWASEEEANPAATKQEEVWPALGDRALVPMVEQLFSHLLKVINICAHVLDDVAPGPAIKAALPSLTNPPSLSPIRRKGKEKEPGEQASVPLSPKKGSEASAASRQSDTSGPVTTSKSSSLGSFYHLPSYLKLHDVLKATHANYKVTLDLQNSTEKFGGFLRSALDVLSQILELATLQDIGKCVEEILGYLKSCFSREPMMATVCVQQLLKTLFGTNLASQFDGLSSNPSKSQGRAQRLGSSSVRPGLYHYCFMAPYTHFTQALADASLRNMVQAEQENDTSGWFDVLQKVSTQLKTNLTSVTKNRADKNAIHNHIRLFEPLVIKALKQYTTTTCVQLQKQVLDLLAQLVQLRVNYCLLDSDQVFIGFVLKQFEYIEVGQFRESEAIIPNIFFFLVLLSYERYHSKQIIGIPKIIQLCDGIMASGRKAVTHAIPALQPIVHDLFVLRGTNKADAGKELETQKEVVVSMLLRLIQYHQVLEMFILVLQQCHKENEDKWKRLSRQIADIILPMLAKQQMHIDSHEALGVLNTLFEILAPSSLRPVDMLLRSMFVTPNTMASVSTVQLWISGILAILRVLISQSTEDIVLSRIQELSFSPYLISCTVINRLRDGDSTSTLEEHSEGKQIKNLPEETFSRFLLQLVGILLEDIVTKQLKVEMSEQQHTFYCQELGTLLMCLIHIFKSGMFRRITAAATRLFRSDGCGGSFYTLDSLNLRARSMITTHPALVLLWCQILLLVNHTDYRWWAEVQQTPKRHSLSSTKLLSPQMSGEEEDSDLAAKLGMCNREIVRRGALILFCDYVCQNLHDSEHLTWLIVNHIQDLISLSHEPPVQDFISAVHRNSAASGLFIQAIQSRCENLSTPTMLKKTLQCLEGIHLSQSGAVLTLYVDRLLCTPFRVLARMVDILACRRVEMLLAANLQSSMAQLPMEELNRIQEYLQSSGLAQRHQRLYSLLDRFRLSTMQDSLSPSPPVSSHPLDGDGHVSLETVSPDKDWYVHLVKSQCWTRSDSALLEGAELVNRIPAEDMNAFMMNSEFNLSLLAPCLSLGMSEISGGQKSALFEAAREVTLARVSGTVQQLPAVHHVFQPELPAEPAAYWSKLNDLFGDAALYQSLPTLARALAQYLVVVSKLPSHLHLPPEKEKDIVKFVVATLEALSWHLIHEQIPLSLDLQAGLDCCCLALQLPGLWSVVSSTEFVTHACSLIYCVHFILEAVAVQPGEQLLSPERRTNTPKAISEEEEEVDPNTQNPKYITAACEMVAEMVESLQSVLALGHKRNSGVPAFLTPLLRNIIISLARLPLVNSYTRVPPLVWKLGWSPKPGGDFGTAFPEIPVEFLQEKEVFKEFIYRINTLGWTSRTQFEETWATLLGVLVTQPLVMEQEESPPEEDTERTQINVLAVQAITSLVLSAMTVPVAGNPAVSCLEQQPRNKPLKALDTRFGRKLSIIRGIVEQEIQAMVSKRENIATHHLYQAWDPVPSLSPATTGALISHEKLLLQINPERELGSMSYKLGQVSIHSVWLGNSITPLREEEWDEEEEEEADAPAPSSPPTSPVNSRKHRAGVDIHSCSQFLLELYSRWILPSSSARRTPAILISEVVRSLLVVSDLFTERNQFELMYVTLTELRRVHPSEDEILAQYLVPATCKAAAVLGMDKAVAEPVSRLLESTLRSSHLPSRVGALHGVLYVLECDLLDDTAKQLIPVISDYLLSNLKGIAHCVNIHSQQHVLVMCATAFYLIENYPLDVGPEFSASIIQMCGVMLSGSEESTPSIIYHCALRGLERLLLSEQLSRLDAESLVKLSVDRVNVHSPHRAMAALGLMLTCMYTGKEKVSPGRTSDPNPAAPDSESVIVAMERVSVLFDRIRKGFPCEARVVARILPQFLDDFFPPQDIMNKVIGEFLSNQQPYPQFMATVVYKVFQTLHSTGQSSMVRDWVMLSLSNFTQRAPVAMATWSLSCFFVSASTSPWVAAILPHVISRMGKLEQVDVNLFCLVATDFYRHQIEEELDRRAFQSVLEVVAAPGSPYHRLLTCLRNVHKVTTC
Active calls of the source: *. This is a sample that favours compounds with a hit; in the whole collection about 3.6% have one here. Rule as the data show it: active = inhibition above about 50%; inactive = the rest.

Screening O=C1C(=O)N(CCN2CCCCC2)c2ccccc21 returned Pf apPOL inh 8.1 and mHTT-CaM PPI inh 2.6.
O=C(CN1CCc2ccccc2C1C(=O)N1CCCCC1)NCc1ccc(Cl)cc1 (stereo not drawn) was read as Pf apPOL inh -0.3 and mHTT-CaM PPI inh 17.7.
For OC(CNC1CCCC1)Cn1c2ccccc2c2ccccc21 (stereo not drawn) the results were Pf apPOL inh -2.1 and mHTT-CaM PPI inh 6.4.
Cc1cccc2sc(NC(=O)c3coc(NC(=O)c4cccs4)n3)nc12 was read as Pf apPOL inh -18.7 and mHTT-CaM PPI inh 99.2*.
Screening COC(=O)c1ccc2nc(NC(=O)NCc3cccs3)sc2c1 returned Pf apPOL inh -3.9 and mHTT-CaM PPI inh -9.7.
O=c1c2ccccc2ncn1C1CCN(S(=O)(=O)c2ccccc2)CC1 was read as Pf apPOL inh 0.9 and mHTT-CaM PPI inh -5.1.
For CCOC(=O)c1c(SCC(=O)NCc2ccco2)nc(=O)[nH]c1C the results were Pf apPOL inh -2.0 and mHTT-CaM PPI inh -1.0.
Screening Cc1cccc(N2C(=O)CSC2c2ccccc2)c1 (stereo not drawn) returned Pf apPOL inh 6.6 and mHTT-CaM PPI inh -2.0.
`CC(=O)c1ccc(N2CCN(C/C=C/c3ccccc3)CC2)cc1` gave Pf apPOL inh 2.1 and mHTT-CaM PPI inh 20.6.
`CC(C)C(=O)NC(/C=C/c1ccccc1)c1cc([N+](=O)[O-])c2cccnc2c1O` (stereo not drawn) gave Pf apPOL inh -3.9 and mHTT-CaM PPI inh 5.0.
`COc1ccc(Cl)cc1NC(=O)CCN1CCN(C)CC1` gave Pf apPOL inh 55.4* and mHTT-CaM PPI inh 0.2.
`Oc1c(F)cccc1C=Nc1ccc(F)c(Cl)c1` gave Pf apPOL inh 2.2 and mHTT-CaM PPI inh 5.0.
Screening Cc1ccccc1C1CCCN1C(=O)Cc1cccc(Cl)c1 (stereo not drawn) returned Pf apPOL inh -4.1 and mHTT-CaM PPI inh 6.7.
`CC1C/C(=C\c2cccn2C)C(=O)/C(=C/c2cccn2C)C1` (stereo not drawn) gave Pf apPOL inh -0.6 and mHTT-CaM PPI inh 99.0*.
`COCCN=C1Nc2ccccc2NC12CCCN(C(=O)c1ccc(C)nc1)C2` (stereo not drawn) gave Pf apPOL inh -5.1 and mHTT-CaM PPI inh 2.5.
Screening Cc1cccc(CNC(=O)c2nn(C)c3c2CN(C(=O)C2CCCCC2)CC3)c1 returned Pf apPOL inh -4.0 and mHTT-CaM PPI inh 35.9.
Screening O=C1OC(c2ccc(F)cc2)=N/C1=C\c1ccccc1 returned Pf apPOL inh -1.2 and mHTT-CaM PPI inh 11.0.
Screening O=C(CSCc1csc2ccc(Cl)cc12)Nc1ccc([N+](=O)[O-])cc1 returned Pf apPOL inh 5.8.
`CCOC(=O)C1CCC(CNC(=O)N2CC(CC)Oc3ccccc32)CC1` (stereo not drawn) gave Pf apPOL inh 1.7 and mHTT-CaM PPI inh -7.0.
For CC1CCCC(NC(=O)C(Cc2ccccc2)NS(=O)(=O)c2ccc(Cl)cc2)C1C (stereo not drawn) the results were Pf apPOL inh -0.8 and mHTT-CaM PPI inh -10.0.
For Cc1ccc(C(=O)Nc2sc3c(c2C#N)CCCCC3)o1 the results were Pf apPOL inh -1.7 and mHTT-CaM PPI inh -4.7.
Screening O=C(Nc1ccccn1)c1c(O)c2cccc3c2n(c1=O)CCC3 returned Pf apPOL inh -0.4 and mHTT-CaM PPI inh 8.0.
For CNC(=O)c1cc2nc(N(C)C)n(-c3ccc(OC)cc3)c2s1 the results were Pf apPOL inh 1.8 and mHTT-CaM PPI inh 15.7.
For O=C(Nc1ccccc1O)/C(=C1\Nc2ccc([N+](=O)[O-])cc2N1)[N+](=O)[O-] the results were Pf apPOL inh 5.2 and mHTT-CaM PPI inh 20.0.
O=C(Nc1noc2ccccc12)Nc1noc2ccccc12 was read as Pf apPOL inh -2.5 and mHTT-CaM PPI inh -1.7.
`Cc1ccccc1CC(=O)N1CCc2cn(C)c3cccc(c23)C1` gave Pf apPOL inh -2.5 and mHTT-CaM PPI inh 42.4.
COc1ccc(Nc2c(Cl)cc(OC)cc2Cl)cc1 was read as Pf apPOL inh -4.8.
`COc1ccc(C=C2Oc3cc(OS(C)(=O)=O)ccc3C2=O)cc1OC` gave Pf apPOL inh -13.3 and mHTT-CaM PPI inh -1.0.
`COCCN1C(=O)c2ccccc2C(C(=O)Nc2cc(C)ccn2)C1c1cn(C)c2ccccc12` (stereo not drawn) gave Pf apPOL inh -3.0 and mHTT-CaM PPI inh 54.0*.
For Cc1ccc(NCN2C(=O)C3C4CCC(C4)C3C2=O)cc1Cl (stereo not drawn) the results were Pf apPOL inh 3.6 and mHTT-CaM PPI inh 1.0.
For Cc1nc(NCCC2=CCCCC2)c2c(C)noc2n1 the results were Pf apPOL inh -1.5 and mHTT-CaM PPI inh -3.5.
For N#Cc1cc2c(nc1SCC(=O)c1ccc(Br)cc1)CCCC2 the results were Pf apPOL inh -0.2 and mHTT-CaM PPI inh 1.0.
Screening CC1C(=O)N2CCCc3cc(NC(=O)COc4ccc5ccccc5c4)cc1c32 (stereo not drawn) returned Pf apPOL inh -12.3 and mHTT-CaM PPI inh 51.5*.
Screening O=c1oc2c(-c3ccc(Cl)cc3)cc(O)cc2s1 returned Pf apPOL inh 0.1 and mHTT-CaM PPI inh 80.0*.
For N#CC1=C(N)N(c2ccc(F)cc2)C2=C(C(=O)CCC2)C1c1ccc(Br)s1 (stereo not drawn) the results were Pf apPOL inh 0.9 and mHTT-CaM PPI inh 86.0*.
For Cc1ccc(N2C(=O)C3C4C=CC(C3C2=O)C2C3C(=O)N(c5ccc(C)cc5)C(=O)C3C42)cc1 (stereo not drawn) the results were Pf apPOL inh 3.5 and mHTT-CaM PPI inh 1.0.
Screening CC1=C(C(=O)Nc2cccc(C(F)(F)F)c2)C(c2ccc(Cl)cc2)C2=C(CCCC2=O)N1 (stereo not drawn) returned Pf apPOL inh -2.6 and mHTT-CaM PPI inh 43.0.
`CC1=NN(c2cccc(Cl)c2)C(=O)/C1=C/c1ccc(Cl)c([N+](=O)[O-])c1` gave Pf apPOL inh 3.2 and mHTT-CaM PPI inh 76.0*.
For O=S(=O)(NCCc1ccccc1)c1ccc2[nH]c3c(c2c1)CCCC3 the results were Pf apPOL inh -0.7 and mHTT-CaM PPI inh 94.9*.
O=C(c1ccc(Cl)cc1)N1CCCC2(CC(c3ccc(Cl)cc3)=CO2)C1 (stereo not drawn) was read as Pf apPOL inh -4.6 and mHTT-CaM PPI inh -12.0.
`COc1ccc(CC(=O)Nc2ccc(N3CCCC3=O)c(OC)c2)cc1OC` gave Pf apPOL inh 4.9 and mHTT-CaM PPI inh -4.4.
Screening COC(=O)c1cnc2nc(C)ccc2c1Nc1ccc(OC)cc1 returned Pf apPOL inh 2.5 and mHTT-CaM PPI inh 13.3.
Screening COc1ccc(S(=O)(=O)N2CCC(c3nc4ccncc4n3C)C2)cc1Cl (stereo not drawn) returned Pf apPOL inh -5.7 and mHTT-CaM PPI inh 17.8.
Screening CC1=NN(c2ccccc2)C(=O)/C1=C/c1cccc(Oc2ccccc2)c1 returned Pf apPOL inh 3.3 and mHTT-CaM PPI inh 52.0*.
CN(C)CCN(C(=O)CCc1ccccc1)c1nc2c(Cl)cccc2s1 was read as Pf apPOL inh 2.2 and mHTT-CaM PPI inh 61.7*.
`O=[N+]([O-])c1cc2c(cc1CNc1ccc3cn[nH]c3c1)OCO2` gave Pf apPOL inh -1.4 and mHTT-CaM PPI inh 45.2.
Screening COc1ccccc1CC(=O)N1CCCC2(C1)Nc1ccccc1NC2=NC(C)(C)C (stereo not drawn) returned Pf apPOL inh 6.1 and mHTT-CaM PPI inh 59.0*.
For CCN=C1S/C(=C\c2ccc(-c3ccc(Cl)cc3C(=O)O)o2)C(=O)N1CC the results were Pf apPOL inh 9.5 and mHTT-CaM PPI inh 7.0.
For COc1cc(/C=C2\C(=O)NC(=O)N(c3cccc(Br)c3)C2=O)c([N+](=O)[O-])cc1OC the results were Pf apPOL inh 2.8 and mHTT-CaM PPI inh 16.0.
`Cc1ccc(CNC(=O)C2CCCN(c3cn[nH]c(=O)c3)C2)cc1` (stereo not drawn) gave Pf apPOL inh 0.9 and mHTT-CaM PPI inh -9.8.

Screens deposited in PubChem by University of Kansas High Throughput Screening Laboratory.
